Out of some 360,000 compounds screened, about 4,200 (1.2%) were called active. The sample holds actives, similar compounds and a random draw of the others, so the mix is not that of the screen.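 Rule for the calls: active = mean replicate inhibition at least 60% with every replicate also reaching 60%; inconclusive = only one of the two criteria is met; inactive = mean below 60% and not all replicates reaching 60%.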
Assay: inhibitors of PAX8-driven TPO luciferase reporter, primary screen, RMG-I cells, single concentration (AID 652154);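 note: luciferase light reporting Pax8 driven TPO promoter activity; plate controls were median of neutral control wells for no effect and mitoxantrone controls for full effect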
Conditions: SteadyGlo, 24 h, at 12.6 µM, stronger effect = higher value

inhibition, inactive:
CO[C@@H]1CN(C)C(=O)c2ccc(NC(=O)C3CCC3)cc2OC[C@H](C)N(C(=O)CN(C)C)C[C@H]1C -10.4%
COCC(=O)N(C)C[C@H]1[C@@H](c2ccc(-c3cccnc3)cc2)[C@H](CO)N1C(C)=O 0.314%
CC(C)CC1NC(=O)c2cc(Cl)ccc2-n2c1nc1ccccc1c2=O (stereo not drawn) 6.69%
CCOC(=O)c1c(C)[nH]c(C(=O)OCC(=O)c2ccc(OC)cc2OC)c1C -7.09%
COc1ccc(S(=O)(=O)N(C)C[C@@H]2OCCCC[C@@H](C)Oc3ccc(NS(=O)(=O)c4ccccc4)cc3C(=O)N([C@@H](C)CO)C[C@H]2C)cc1 19.7%
CCC(=O)Nc1ccc2c(c1)OC[C@H](C)N(C(=O)Cc1cccnc1)C[C@@H](C)[C@@H](OC)CN(C)C2=O 19.9%
O=C(Cc1ccccc1)N1C[C@@H]2[C@H](c3ccccc31)[C@@H](CO)N2C(=O)C1CCOCC1 10.4%
CC(=O)N(C)C[C@@H]1Oc2cc(-c3cccnc3)ccc2S(=O)(=O)N([C@H](C)CO)C[C@H]1C -6.51%
C/C=C/c1cnc2c(c1)C(=O)N([C@H](C)CO)C[C@H](C)[C@@H](CN(C)C(=O)c1cccc(F)c1)O2 -7.23%
CCCNC(=O)N1[C@@H]2c3ccc(-c4ccccc4OC)c(=O)n3C[C@H]1[C@H](CO)[C@H]2C(=O)N(C)C -4.26%
O=C(C[C@H]1C[C@@H]2c3cc(NC(=O)c4cccnc4)ccc3O[C@@H]2[C@H](CO)O1)NCc1ccccn1 -7.94%
C[C@H](NC(=O)C[C@@H]1CC[C@@H](NC(=O)Cc2ccccn2)[C@@H](CO)O1)c1ccccc1 26%
OC[C@@H]1CN(Cc2ccc(F)cc2)C[C@H](n2cnc3c(NC4CCCC4)ncnc32)O1 3.85%
C[C@@H]1CCCCO[C@H](CN(C)C(=O)c2ccccc2)[C@H](C)CN([C@H](C)CO)C(=O)c2cc(N(C)C)ccc2O1 12.7%
C/C(CC1CC(C)(C)OC1=O)=N/Nc1nc(-c2ccccc2)cs1 (stereo not drawn) 19.2%
C[C@H](CO)N1C[C@H](C)[C@@H](CN(C)Cc2ccncc2)Oc2ccc(NS(=O)(=O)c3ccc(Cl)cc3)cc2CC1=O 20.9%
COCC(=O)N(C)C[C@@H]1Oc2cc(C3=CCCC3)ccc2S(=O)(=O)N([C@@H](C)CO)C[C@H]1C -21%
C/C=C/c1ccc([C@H]2[C@@H](C#N)N(C(=O)CN3CCOCC3)[C@@H]2CO)cc1 -6.35%
C[C@@H]1CN([C@H](C)CO)C(=O)Cc2cc(NC(=O)CCN3CCOCC3)ccc2O[C@@H]1CN(C)S(C)(=O)=O -16.5%
C[C@H](CO)N1C[C@H](C)[C@H](CN(C)C(=O)CCN(C)C)OCc2ccccc2-c2c(n(C)c3ccccc23)C1=O -16%
O=C(N/N=C\c1cccc(Br)c1)c1ccccc1-n1cccc1 24.9%
CN(C)CC#Cc1ccc([C@@H]2[C@H](CO)N3CCCCN(C(=O)NC4CCCC4)C[C@@H]23)cc1 6.59%
COc1cccc(S(=O)(=O)N2CCCCN3[C@H](C2)[C@@H](c2ccc(C4=CCCCC4)cc2)[C@@H]3CO)c1 12.7%
CC(C)C#Cc1ccc2c(c1)O[C@@H](CN(C)C(=O)NC(C)C)[C@H](C)CN([C@H](C)CO)S2(=O)=O -13.2%
Cc1ccc(S(=O)(=O)N(C)C[C@@H]2Oc3cc(C4=CCCC4)ccc3S(=O)(=O)N([C@@H](C)CO)C[C@@H]2C)cc1 36.4%
C[C@@H]1CN([C@H](C)CO)C(=O)c2cccc(NC(=O)c3ccncc3)c2O[C@@H]1CN(C)C -8.91%
C[C@H]1CCCCO[C@@H](CN(C)Cc2ccncc2)[C@@H](C)CN([C@@H](C)CO)C(=O)c2cc(NC(=O)Nc3ccc(F)cc3)ccc2O1 -6.76%
Cc1ccc(NC(=O)Cn2nnc(C(=O)NCc3ccco3)c2N)c(C)c1 8.75%
CCCNC(=O)c1c(Cl)cnn1-c1ccc(C)cc1 -169%
C[C@@H]1CN([C@@H](C)CO)S(=O)(=O)c2ccc(-c3cccc(C(=O)N(C)C)c3)cc2O[C@@H]1CN(C)C -0.377%
Cc1cc(C(=O)NCCc2ccc(Cl)cc2)c(C)o1 -114%
C[C@@H]1CN([C@H](C)CO)C(=O)c2cc(C3=CCCCC3)cnc2O[C@@H]1CN(C)C(=O)c1ccc2c(c1)OCO2 -9.44%
CC(=O)N1CC[C@@H]2[C@@H](CO)N(C)c3ccc(-c4ccc(C#N)cc4)cc3[C@@H]21 -6.97%
O=C(C[C@@H]1CC[C@H]2[C@@H](COC[C@@H](O)CN2C(=O)c2ccc3c(c2)OCO3)O1)NC1CCCC1 -8.12%
C[C@@H]1CN([C@@H](C)CO)C(=O)c2cc(NS(=O)(=O)c3ccccc3)ccc2O[C@@H](C)CCCCO[C@@H]1CN(C)S(=O)(=O)c1cccs1 17.1%
C[C@@H]1CN([C@H](C)CO)C(=O)c2cc(NC(=O)Nc3ccccc3)ccc2O[C@@H](C)CCCCO[C@@H]1CN(C)Cc1ccncc1 6.95%
CCCc1cn(CC[C@@H]2CC[C@@H](NC(=O)C3CC3)[C@H](CO)O2)nn1 -17.8%
C/C=C/c1cnc2c(c1)C(=O)N([C@@H](C)CO)C[C@@H](C)[C@@H](CN(C)C(=O)C1CCOCC1)O2 -0.814%
CC1CCN(c2nc3c(c(=O)[nH]c(=O)n3C)n2CCCc2ccccc2)CC1 -19.2%

inhibition, active:
Oc1c(Cl)cc(Cl)c(Cl)c1Cc1c(O)c(Cl)cc(Cl)c1Cl 107%
Cc1ccc(C)c(S(=O)(=O)N2CCN(c3ncnc4sccc34)CC2)c1 73.6%
COc1ccc(C(C#N)=C2C=CC(=NO)c3ccccc32)cc1 70.5%
Cc1cccc2sc(N(CCCN(C)C)C(=O)CCS(=O)(=O)c3ccccc3)nc12 95.4%
C[C@H]1CN([C@@H](C)CO)C(=O)c2cccc(NC(=O)Nc3ccc(C(F)(F)F)cc3)c2O[C@H]1CN(C)C(=O)NC1CCCCC1 92.2%
C[C@@H]1CN([C@H](C)CO)C(=O)c2cccc(NC(=O)CCCCCC(=O)Nc3ccccc3N)c2O[C@H]1CN(C)Cc1ccc(Oc2ccccc2)cc1 71.9%
Cc1ccc(S(=O)(=O)N(C)C[C@@H]2OCCCC[C@@H](C)Oc3ccc(NS(=O)(=O)c4ccc(F)cc4)cc3C(=O)N([C@H](C)CO)C[C@H]2C)cc1 65.5%
COC(=O)C(CC#Cc1ccc2c(c1)[C@]1(C(=O)N2)[C@H](c2ccccc2OCCO)N2[C@H](c3ccccc3)[C@H](c3ccccc3)OC(=O)[C@H]2[C@@H]1C(N)=O)C(=O)OC 92.9%
CC1=C(C(=O)OC2CCCCC2)C(c2cccnc2)n2ncnc2N1 (stereo not drawn) 143%

Reference: PubChem BioAssay AID652154 (Broad Institute, 2013)
